From PubChem BioAssay AID743279 (National Center for Advancing Translational Sciences (NCATS), 2014) come the findings set out here.

SMILES strings stand for the structures. Screen size: about 360,000 compounds; about 17,000 (4.7%) were called active. Not shown: some 5% with an inconclusive outcome. This is one part of a sample in which actives are shown more often than they occur. Unmarked numbers belong to inactive results. Rule as the data show it: active = activity change below about -50%; inconclusive = mostly about -30% to -49%; inactive = weaker than that.
% is scaled to controls: 0 for no effect and ±100 for the full control effect.

The test in a line: qHTS for Inhibitors of Inflammasome Signaling: IL-1-beta AlphaLISA Primary Screen. The conditions noted are these: THP-1 LPS/ATP IL-1B secretion, 16 h; at 57.5 µM, hits give low values. The essentials:
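Secreted IL-1B measured by AlphaLISA bead assay after 16 h compound exposure of THP-1 cells; compounds (final up to 57.5 uM) added 1 h before LPS (250 ng/mL) and ATP (1.25 mM) stimulation; lower signal means less secretion.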
In general terms: In qHTS, concentration-response curves come from the screen itself.
With `CCCCN1C[C@H](c2ccc(Br)cc2)[C@@H](CC(=O)Nc2ccc(Br)cc2)C1=O`, the activity change was -5.58%.
To `Cc1ccc(C(=O)OCC(=O)NC2CCCCCCC2)cc1C` belongs 8.07%; to `CC(=O)OC[C@@H]1CN(Cc2ccccc2)C[C@H](n2cnc3c(NCc4ccco4)ncnc32)O1`, 16.4%; to `CSc1cccc(NC(=S)N(C(C)C)C(C)c2ccccn2)c1` (stereo not given), -98.3% (active).
As for `Cc1[nH]c2ccccc2c1C(=O)C(=O)NCc1nnnn1-c1cccc(F)c1`, the figure is 10.9%.
Consider `CCCC(=O)N1CCC1(C)C(=O)NCc1ccc(C(C)C)cc1` (stereo not given), for which the activity change was -18%.
As for `FC(F)(F)Oc1ccc(NC(=S)NCc2ccccc2)cc1`, the figure is -95% (active).
To `CSCCC(NC(=O)c1ccc(Cl)cc1Cl)C(=O)NNC(=O)c1csc(N2CCOCC2)n1` (stereo not given) belongs -2.31%.
To `Cc1cc(C)c(S(=O)(=O)NCC(c2ccc3c(c2)OCO3)N2CCOCC2)c(C)c1` (stereo not given) belongs 0%; to `CCCNC(=O)c1cc(C2CCCN(C(=O)c3ccc4c(c3)CCO4)C2)on1` (stereo not given), 25.3%.
As to `Cc1cccc(NC(=O)c2nc[nH]c2C(=O)NCC(=O)OCc2ccccc2)c1`, the activity change was 5.22%.
With `Cc1ccc(C)n1NC(=O)c1ccc([N+](=O)[O-])cc1`, the activity change was -5.32%.
As for `CN(CC(=O)Nc1ccccc1[N+](=O)[O-])Cc1ccc(Br)cc1`, the figure is -6.83%; as for `CCCCN1C(=O)C(CC(=O)NCc2cccs2)CC(C(=O)N2CCOCC2)=C1C` (stereo not given), 34.2%; as for `O=C(Nc1c(Br)cc2c(c1Br)Cc1ccccc1-2)C(F)(F)F`, 17.9%.
As to `COc1ccc(CNC(=O)C2CCN(C(=O)c3ccccc3)CC2)cc1`, the activity change was 0%.
Turning to `O=C(/C=C/c1cn(-c2ccccc2)nc1-c1ccc2c(c1)OCCO2)NCCCN1CCOCC1`, the activity change is -92.2% (active).
To `CCCN(CCC)CC(O)COc1ccccc1C(=O)Nc1ccccc1` (stereo not given) belongs -6.43%; to `CCc1noc(C)c1C(=O)OCC(=O)c1ccc(NC(=O)CC(C)C)cc1`, 1.82%.
To `CCc1ccccc1NC(=O)CSc1nnc([C@@H](NC(=O)OC(C)(C)C)C(C)CC)o1` (stereo not given in full) belongs 9.72%; to `N=c1n(CCc2ccccc2)c2ccccc2n1Cc1ccccc1F`, -81.4% (active); to `COc1ccc(CCN2C(=O)C(C)=C(C)C2=O)cc1OC`, -6.73%.
As for `Nc1nnnn1/N=C/c1cc([N+](=O)[O-])ccc1O`, the figure is 0%; as for `O=C(Nc1ccc(C(=O)N2CCOCC2)cc1)Nc1cccc(C(F)(F)F)c1`, -10.3%.
Take `O=C(Nc1ccnn1C1CCN(C/C=C/c2ccc(F)cc2)CC1)C1CCCC1`: the activity change is -71.6% (active).
As for `COc1ccc(C2CC(c3cccs3)=NN2C(=O)COC(=O)c2cc3ccccc3cc2O)cc1OC` (stereo not given), the figure is 12.7%; as for `CC(C)C[C@@H](COCc1ccc(Cl)cc1)N1CCN(C(=O)c2ccc(Cl)cc2Cl)CCC1=O`, -52.8% (active).
As for `CCOc1ccc(OCc2ccc(C(=O)N(C)c3ccccc3)o2)cc1`, the figure is -7.29%.
To `Cc1cc(C(=O)N/N=C\C(Br)=C\c2ccccc2)c(C)o1` belongs -99% (active); to `CCOc1ccc(C(=O)CCC(=O)Nc2ccncc2)cc1`, 2.33%; to `COc1ccc(OC)c(CN2C(=O)CCC2(C)c2nnnn2Cc2ccccc2)c1` (stereo not given), 0%.
As for `C(=N/Nc1cc(N2CCOCC2)nc(N2CCOCC2)n1)/c1ccccc1`, the activity change was -78.9% (active).
For the molecule `CCC(Sc1nncn1C)C(=O)Nc1nnc(-c2ccc(Cl)cc2)s1` (stereo not given), the activity change was -11%.
As for `CC(C[N+](C)(C)C)OC(N)=O` (stereo not given), the activity change was 8.81%.
On to `COCCn1cnc2c1c(=O)n(CC(=O)NN)c(=O)n2Cc1ccccc1`, for which the activity change is 0.195%.
Take `CN(Cc1nc2ccccc2c(=O)[nH]1)Cc1cc(=O)oc2ccc3ccccc3c12`: the activity change was 0.506%.
To `NS(=O)(=O)c1ccc(CNC(=O)c2cc(S(=O)(=O)N3CCOCC3)ccc2N2CCCC2)cc1` belongs -15.8%.
Consider `O=C(O)c1cccc2c1C(=O)N(C1CCCC1)C2`, for which the activity change is -1.11%.
As for `CC(C)N1C(=O)c2ccccc2NC(=O)C1C(=O)NCc1cccs1` (stereo not given), the figure is 0%; as for `CCC(c1nnnn1-c1ccc2c(c1)OCCO2)N1CCN(c2ccc(C(F)(F)F)cn2)CC1` (stereo not given), 25.4%; as for `CC1=C(C(=O)N(C)C)CC(CC(=O)NCCc2ccccn2)C(=O)N1CCC1=CCCCC1` (stereo not given), -20.1%.
On to `CC(=O)Nc1ccc(Nc2c3ccccc3nc3ccccc23)cc1`, for which the activity change was -98.2% (active).
In the case of `O=C(Nc1ccc(Cl)cn1)c1ccccc1-c1ccccc1`, the activity change was 7.39%.
To `COC(=O)c1ccc2nc(-c3ccc(F)cc3)c(Cc3ccc(C)cc3)n2c1` belongs 14.8%; to `CCOC(=O)C1CCCN(C(=O)Cn2ncc3c(=O)oc4ccc(C)cc4c32)C1` (stereo not given), 2.35%; to `CCCCN1CC(COc2ccccc2)Oc2cccc(F)c2S1(=O)=O` (stereo not given), -1.95%.
As for `CCN(CC)CCNC(=O)c1ccc(NC(=O)c2c(F)cccc2Cl)cc1`, the figure is -73.3% (active); as for `O=C(N/N=C/c1cc([N+](=O)[O-])ccc1O)/C(=C\c1cccs1)NC(=O)c1ccccc1`, 245%.
To `Cc1cc(NC(=O)CSc2ncc(C(F)(F)F)cc2Cl)no1` belongs -7.22%; to `O=C(NC(=O)c1cc(OCC(F)(F)F)ccc1OCC(F)(F)F)Nc1ccccc1`, -63.5% (active).
With `CCCCn1c(N)c(N(CCOC)C(=O)c2sc3ccccc3c2Cl)c(=O)[nH]c1=O`, the activity change is -21.6%.
On to `O=C(Nc1cccc(NC(=O)N2CCN(c3ccccc3)CC2)c1)N1CCN(c2ccccc2)CC1`, for which the activity change is -55.8% (active).
In the case of `CCOC(=O)C(C(=O)OCC)C(C#N)c1ccccc1` (stereo not given), the activity change was -20.8%.
For `CCc1nc2c(OCCOc3ccccc3)cccn2c1N(C)C(=O)c1ccc(OC)cc1`, the activity change is -0.0267%.
As for `CC1(C(=O)Nc2cccc3c2CCCC3)CCN1C(=O)CCc1ccc(Cl)cc1Cl` (stereo not given), the figure is -9.96%.
As for `CCCNC(=O)CSc1nc(Cc2ccccc2)nc2ccccc12`, the figure is -58.7% (active).
As for `CN(C)CCN1CCN(c2cc(-c3cccc(Cl)c3)nc3ccnn23)CC1`, the activity change is 6.44%.
As for `O=C(COc1nc2ccccc2nc1N1CCOCC1)NCC(F)(F)F`, the figure is 0.929%; as for `CN(C)C(CNC(=O)c1cc2ccccc2o1)c1ccccc1` (stereo not given), -4.24%.
To `CN(Cc1ccccc1)CC(O)COc1ccc(CNCc2cc3ccccc3s2)cc1` (stereo not given) belongs -52.3% (active); to `CC(=O)Nc1cccc(Nc2ccc(C#N)cc2)c1`, -18.3%.
As for `Cc1c(NC(=O)CSc2cccc3cccnc23)c(=O)n(-c2ccccc2)n1C`, the figure is -96.5% (active).
As for `CC(=O)Nc1ccccc1OC(C)C(=O)N1CCC(C)CC1` (stereo not given), the activity change is 26.5%.
To `CCCCn1nnnc1C(c1ccccc1)N1CCN(c2ccccc2OC)CC1` (stereo not given) belongs -1.89%; to `CN=C(NC#N)NCCSCc1nc[nH]c1C`, 33.7%.
As for `Cc1ccc(NC(=O)C(C)OC(=O)C2CC3CCCC(C2)C3=O)cc1S(=O)(=O)N1CCOCC1` (stereo not given), the activity change is 21%.
As for `COC(=O)Cn1cc(/C=C/[N+](=O)[O-])c2ccccc21`, the figure is -27.5%; as for `O=C(Nc1ccc(F)c([N+](=O)[O-])c1)C1CC(=O)N(Cc2ccccc2)C1` (stereo not given), -91% (active).
To `CC(C)(C)C1CCC(=O)N2CCC[C@]2(c2ccccc2)C1` (stereo not given in full) belongs 0.891%; to `CC(C)c1cc(C(=O)NC2CCCCCC2)c2ccccc2n1`, 0.331%; to `CCN(CC)C(=O)CSc1ncnc2c1cnn2-c1ccccc1`, -11.6%.
To `O=C(c1ccccc1)c1ccc(C(=O)N2CCN(c3ccccc3)CC2)cc1` belongs -8.14%; to `CC(C)(C)NC(=O)Cn1c(SCC(=O)Nc2nccs2)nc2ccccc21`, -11.3%.
Regarding `CCC(CO)Oc1cc(NC(=O)c2cccc(F)c2)c2ncn(C(C)C)c2c1` (stereo not given), the activity change is -4.82%.
To `COCCNc1ncnc2c1ncn2[C@H]1CN(CCN2CCOCC2)C[C@@H](CO)O1` belongs 1.62%; to `Cc1noc(C)c1NC(=O)N(C)C[C@@H]1Oc2cc(Br)ccc2S(=O)(=O)N([C@@H](C)CO)C[C@H]1C`, -11.1%.
As for `O=C(NCCN1CCOCC1)C1CCN(S(=O)(=O)c2ccccc2)CC1`, the figure is 0.358%; as for `O=C(Nc1ccc(-c2csc(Nc3cccc(C(F)(F)F)c3)n2)cc1)c1cccc(C(F)(F)F)c1`, 11.4%.
Regarding `CCC(C)N(C(=O)CSc1ncnc2c1cnn2-c1ccccc1)C1CCS(=O)(=O)C1` (stereo not given), the activity change was -9.61%.
As for `COc1ccc(CCNC(=O)CN(c2ccccc2)S(=O)(=O)c2ccccc2)cc1`, the figure is 15.3%.
As for `CCCCC(O)C1=C[N+](=O)CC=C1` (stereo not given), the figure is -4.88%.
As for `Cc1ccc(S(=O)(=O)NCCC(=O)NC2CCN(Cc3ccccc3)CC2)cc1`, the figure is -11.3%; as for `C[C@@H]1CC2=C(C(=O)OC(C)(C)O2)[C@@H](C2CC2)O1`, 32.1%.
For `COCCN1CCN(C(=O)c2cc(COc3ccc(F)cc3Cl)on2)CC1`, the activity change is 22.2%.
`CCCCCOc1ccc(CSC2=NCCN2)cc1[N+](=O)[O-]`: the activity change is -93.2% (active).
Turning to `CC(=NNC(N)=O)C1CC2CCC1CC2` (stereo not given), the activity change is -5.84%.
On to `O=C(Cn1cc(C(F)(F)F)ccc1=O)N/N=C/c1ccc(Cl)cc1Cl`, for which the activity change was 0%.
As for `CC1(C2CC2)NC(=O)N(CC(=O)N2CCN(c3ccccc3F)CC2)C1=O` (stereo not given), the activity change is -14.2%.
`CCCNC(=O)C1(C)CCCN(Cc2c(C)nn(-c3ccccc3)c2C)C1` (stereo not given): the activity change was 0%.
As for `CCC(CC)C(C(=O)NC1CCCC1)N1CCN(c2cc(C)nc3ccccc23)CC1` (stereo not given), the figure is -20.5%.
